High-throughput results deposited in PubChem by Columbia University Molecular Screening Center.
TNFa cytotox = cytotoxicity in TNFa-stimulated HUVEC, primary screen, cytotoxicity control for VCAM1 expression modulator project, imaging, Hoechst nuclei count; HUVEC TNFalpha-stimulated, Hoechst cell count; cell count reduction, % at 2 µM; hit rate 0.17% among 93,000; AID 848, 2007;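 active means cell count reduction exceeding the screen mean by over 5 SD, scaled to untreated wells per plate, cut at about 78% in these data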;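 further: cells counted after 24 h of TNF alpha exposure following the 1 h pretreatment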
HUVEC tox IL1B = cytotoxicity in IL-1B stimulated HUVEC, primary screen, cytotoxicity control for IL-1B NFkB translocation project, imaging, Hoechst nuclear count, IL-1B stimulus. AID 845, 2007. cell count reduction, % at 2 µM. hit rate 0.41% among 94,000. HUVEC cell count loss;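 active means cell count reduction more than 3 SD above the screen-wide mean, cut at about 70% in these data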
VCAM1 TNFa inh = inhibitors of TNFa-induced VCAM1 expression, primary screen, imaging, HUVEC, TNFa stimulus, immunofluorescence | HUVEC TNFa-induced VCAM-1 immunofluorescence, high-content imaging | inhibition, % at 2 µM | hit rate 0.48% among 95,000;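 active means inhibition above the batch mean plus 3 SD, with images confirmed as a hit by eye, cut at about 37% in these data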
IL1B NFkB inh = inhibitors of IL-1B driven NFkB p65 nuclear import, primary screen, imaging, HUVEC, IL-1B stimulus, high-content imaging; HUVEC IL-1B NFkB p65 nuclear translocation imaging; inhibition, % at 2 µM; hit rate 0.43% among 94,000;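 active means inhibition above about 30% together with a positive call from visual inspection of the well image, limit read from the data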;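 further: nuclear over cytoplasmic p65 intensity ratio measured by imaging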
IL1B NFkB pot = enhancers of NFkB p65 translocation in HUVEC – imaging, IL-1B stimulus, high-content imaging, primary screen. HUVEC IL-1B NFkB p65 nuclear translocation imaging. activation, % at 2 µM. hit rate 0.3% among 94,000. AID 819, 2007;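 active means activation above 40%, about the mean plus 3 SD, also judged a hit on visual image review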;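 further: percent activation is computed from the nuclear over cytoplasmic p65 intensity ratio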
A number is an active result. Compounds with a hit are over-represented: about 1.5% of the library has one in this group of screens.

`COc1cc(/C=N/NC(=O)CSCc2ccc([N+](=O)[O-])cc2)cc(OC)c1OC` gave TNFa cytotox inactive, HUVEC tox IL1B 89, VCAM1 TNFa inh inactive, IL1B NFkB inh inactive and IL1B NFkB pot inactive.
`CCc1nnc(NC(=O)CSc2nnc(-c3cccnc3)n2CCc2ccccc2)s1` gave TNFa cytotox inactive, HUVEC tox IL1B inactive, VCAM1 TNFa inh inactive, IL1B NFkB inh inactive and IL1B NFkB pot 43.
N#CCCn1ncn(-c2ccccc2)c1=S was read as TNFa cytotox inactive, HUVEC tox IL1B inactive, VCAM1 TNFa inh inactive, IL1B NFkB inh inactive and IL1B NFkB pot inactive.
`O=C(NCN1CCCCC1)c1cccnc1` gave TNFa cytotox inactive, HUVEC tox IL1B inactive, VCAM1 TNFa inh inactive, IL1B NFkB inh inactive and IL1B NFkB pot inactive.
Screening CCN(CC)CCN1C(=O)C(O)=C(C(=O)c2ccco2)C1c1ccccn1 (configuration not stated) returned TNFa cytotox inactive, HUVEC tox IL1B inactive, VCAM1 TNFa inh inactive, IL1B NFkB inh inactive and IL1B NFkB pot inactive.
`CC(C)(C)NC(=O)c1nc2ccccc2s1` gave TNFa cytotox inactive and VCAM1 TNFa inh inactive.
`CCOc1cc(S(=O)(=O)Nc2ccccc2CC)ccc1Cl` gave TNFa cytotox 79, HUVEC tox IL1B inactive, VCAM1 TNFa inh 98, IL1B NFkB inh inactive and IL1B NFkB pot inactive.
`C/C(N)=C(/C#N)C(=O)COC(=O)CC12CC3CC(CC(C3)C1)C2` gave TNFa cytotox inactive, HUVEC tox IL1B inactive, VCAM1 TNFa inh inactive, IL1B NFkB inh inactive and IL1B NFkB pot inactive.
For COc1ccc(C2=NN(C)C(=NCc3ccccc3)SC2)cc1 the results were TNFa cytotox inactive, HUVEC tox IL1B inactive, VCAM1 TNFa inh inactive, IL1B NFkB inh 36 and IL1B NFkB pot inactive.
`O=C(Nc1ccc2c(c1)oc1ccccc12)N1CCOCC1` gave TNFa cytotox inactive, HUVEC tox IL1B 71, VCAM1 TNFa inh inactive, IL1B NFkB inh inactive and IL1B NFkB pot inactive.
For CCCCS(=O)(=O)/C=C\C=C/S(=O)(=O)CCCC the results were TNFa cytotox inactive, HUVEC tox IL1B inactive, VCAM1 TNFa inh 86, IL1B NFkB inh 95 and IL1B NFkB pot inactive.
`COC(=O)c1ccc(S(=O)(=O)c2ccccc2)c(N)c1` gave TNFa cytotox inactive, HUVEC tox IL1B inactive, VCAM1 TNFa inh inactive, IL1B NFkB inh inactive and IL1B NFkB pot inactive.
`Cc1[nH]nc2c1C1(CCC(c3ccccc3)CC1)C(C#N)=C(N)O2` (configuration not stated) gave TNFa cytotox inactive, HUVEC tox IL1B 86, VCAM1 TNFa inh inactive, IL1B NFkB inh inactive and IL1B NFkB pot inactive.
`O=C(NC1CCCCC1)N1CCN(c2ncccn2)CC1` gave TNFa cytotox inactive, HUVEC tox IL1B inactive, VCAM1 TNFa inh inactive, IL1B NFkB inh inactive and IL1B NFkB pot inactive.
Screening Cc1cc(C)nc(SCc2ccc3nonc3c2)n1 returned TNFa cytotox inactive, HUVEC tox IL1B inactive, VCAM1 TNFa inh inactive, IL1B NFkB inh inactive and IL1B NFkB pot inactive.
Cn1c(=O)[nH]c(=O)c2c1nc(Br)n2CC(O)c1ccccc1 (configuration not stated) was read as TNFa cytotox inactive, HUVEC tox IL1B inactive, VCAM1 TNFa inh inactive, IL1B NFkB inh inactive and IL1B NFkB pot inactive.
Screening CCN1C(=O)CSC1=NC12CC3CC(CC(C3)C1)C2 returned TNFa cytotox inactive, HUVEC tox IL1B inactive, VCAM1 TNFa inh 96.4, IL1B NFkB inh inactive and IL1B NFkB pot inactive.
COc1cc2[nH]c(=O)n(Cc3ccc(C(=O)NC4CCCC4)cc3)c(=O)c2cc1OC was read as TNFa cytotox inactive, HUVEC tox IL1B inactive, VCAM1 TNFa inh inactive, IL1B NFkB inh inactive and IL1B NFkB pot 46.
`O=C(O)CCCCCNS(=O)(=O)c1ccc(Cl)cc1` gave TNFa cytotox inactive, HUVEC tox IL1B inactive, VCAM1 TNFa inh inactive, IL1B NFkB inh 47 and IL1B NFkB pot inactive.
For CC(C)NC(=O)c1ccccc1NC(=O)CN(c1ccc2c(c1)OCO2)S(C)(=O)=O the results were TNFa cytotox inactive, HUVEC tox IL1B inactive, VCAM1 TNFa inh inactive, IL1B NFkB inh inactive and IL1B NFkB pot inactive.
